Experiment [1] relates to TRPC4 beta (transient receptor potential cation channel C4), mouse. Put plainly: activators of mouse TRPC4 channel, confirmation, cell-based, Fluo4 calcium, HEK293 TRPC4beta/mu-opioid, duplicates, 10 µM (AID 2426;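 active = fluorescence ratio normalized to control raised more than 50% in primary screen plus both repeat runs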). To be noted: Fluo4 calcium fluorescence, at 10 µM; hits give high values.
Experiment [2] concerns transient receptor potential cation channel C4 beta (TRPC4), mouse. Put plainly: activators of mouse TRPC4 channel, confirmation, cell-based, second round, Fluo4, HEK293 TRPC4beta/mu-opioid, 1 µM (AID 2461). To be noted: Fluo4 calcium fluorescence, at 1 µM; hits give high values.
The subject of experiment [3] is TRPC4 (transient receptor potential cation channel C4 beta), mouse. Put plainly: positive allosteric modulators of mouse TRPC4, confirmation, cell-based, second round, Fluo-4, HEK293 TRPC4beta/mu-opioid, 1 µM (AID 2554;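 active = primary screen hit whose fluorescence ratio, in both repeats, exceeds the weak agonist control mean by 3 SD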). To be noted: DAMGO EC20, Fluo-4 calcium flux, at 1 µM; hits give high values.
Experiment [4] has as its system TRPC4 beta (transient receptor potential cation channel C4), mouse. Put plainly: positive allosteric modulators of mouse TRPC4, confirmation, cell-based, Fluo-4, HEK293 TRPC4beta/mu-opioid (AID 2555;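 active = primary screen hit whose calcium fluorescence ratio, in both repeats, exceeds the weak agonist control mean by 3 SD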). To be noted: DAMGO EC20, Fluo-4 calcium flux, at 10 µM; hits give high values.
For experiment [5], the target named is Short transient receptor potential channel 4 (Mus musculus) (UniProt Q9QUQ5). Put plainly: inhibitors of mouse TRPC4 channel, confirmation, cell-based, Fluo4, HEK293 TRPC4beta/mu-opioid (AID 2636;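 active = calcium signal cut by more than 3 SD below the full-agonist control yet still positive, in both repeats and the earlier primary screen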). The note with it: DAMGO, Fluo4 calcium flux, at 10 µM; hits give high values.
Short transient receptor potential channel 4 (Mus musculus), sequence (Q9QUQ5 whole entry, looked up): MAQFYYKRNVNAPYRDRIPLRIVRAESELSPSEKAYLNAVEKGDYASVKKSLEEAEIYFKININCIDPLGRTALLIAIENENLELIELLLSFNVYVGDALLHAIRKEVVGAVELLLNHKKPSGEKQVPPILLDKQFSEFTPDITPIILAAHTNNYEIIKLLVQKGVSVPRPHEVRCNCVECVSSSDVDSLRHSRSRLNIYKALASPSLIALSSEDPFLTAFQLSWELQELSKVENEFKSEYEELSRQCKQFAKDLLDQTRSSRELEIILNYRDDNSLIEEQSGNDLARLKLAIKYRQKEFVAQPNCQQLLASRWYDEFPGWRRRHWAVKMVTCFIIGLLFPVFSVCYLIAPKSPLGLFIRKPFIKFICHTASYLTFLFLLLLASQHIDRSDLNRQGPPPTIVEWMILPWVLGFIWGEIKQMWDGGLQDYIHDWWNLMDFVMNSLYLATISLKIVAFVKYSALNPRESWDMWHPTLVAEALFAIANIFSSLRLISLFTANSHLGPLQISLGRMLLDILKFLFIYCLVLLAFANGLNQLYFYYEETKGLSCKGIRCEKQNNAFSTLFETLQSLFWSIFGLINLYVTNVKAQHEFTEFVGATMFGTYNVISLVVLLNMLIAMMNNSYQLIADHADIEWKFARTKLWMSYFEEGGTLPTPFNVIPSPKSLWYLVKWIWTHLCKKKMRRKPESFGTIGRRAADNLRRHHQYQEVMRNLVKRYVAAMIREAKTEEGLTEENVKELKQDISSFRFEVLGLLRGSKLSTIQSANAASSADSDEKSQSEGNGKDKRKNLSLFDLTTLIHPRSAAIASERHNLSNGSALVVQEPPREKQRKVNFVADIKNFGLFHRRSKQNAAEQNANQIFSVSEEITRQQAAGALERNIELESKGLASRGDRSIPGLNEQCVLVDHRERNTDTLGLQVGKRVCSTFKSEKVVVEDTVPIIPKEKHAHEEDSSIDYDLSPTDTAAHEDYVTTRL
Experiment [6] shares this target. Put plainly: inhibitors of mouse TRPC4 channel, confirmation, cell-based, second round, Fluo4, HEK293 TRPC4beta/mu-opioid, 1 µM (AID 2637;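 active = calcium signal ratio cut to more than 3 SD under the fully stimulated control mean yet still positive, in both repeats and the primary screen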;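 as to inhibition: percent of integrated ratio relative to wells lacking test compound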). To be noted: Fluo4 calcium flux, DAMGO, at 1 µM; hits give high values.
Experiment [7] has the same target. Put plainly: mouse TRPC4 channel activators, dose response, cell-based, HEK293 TRPC4/mu-opioid, Fluo-4 calcium (AID 434937;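 active = primary screen activator hit with a dose response curve and TRPC4 channel activation at any tested dose; inactive = no activation, no dose response, or not a primary hit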).
For experiment [8] the target is unchanged. Put plainly: mouse TRPC4 channel inhibitors, dose response, cell-based, HEK293 TRPC4/mu-opioid, Fluo-4 calcium (AID 434942;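 active = primary screen inhibitor hit that blocks the TRPC4 channel at some tested dose, yielding a dose curve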).
In experiment [9] the target is Short transient receptor potential channel 6 (Mus musculus) (UniProt Q61143). Put plainly: inhibition of mouse TRPC6 channel, confirmation, selectivity assay for TRPC4 inhibitor project, cell-based, HEK293, membrane potential dye, duplicate (AID 434948;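 active = active in primary screen and both duplicates, each dropping signal beyond three positive-control SD with fluorescence still positive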). The note with it: HEK293 TRPC6, membrane potential dye fluorescence, at 10 µM, stimulated with maximal-effect acetylcholine; hits give high values.
Short transient receptor potential channel 6 (Mus musculus), sequence (Q61143 whole entry, looked up): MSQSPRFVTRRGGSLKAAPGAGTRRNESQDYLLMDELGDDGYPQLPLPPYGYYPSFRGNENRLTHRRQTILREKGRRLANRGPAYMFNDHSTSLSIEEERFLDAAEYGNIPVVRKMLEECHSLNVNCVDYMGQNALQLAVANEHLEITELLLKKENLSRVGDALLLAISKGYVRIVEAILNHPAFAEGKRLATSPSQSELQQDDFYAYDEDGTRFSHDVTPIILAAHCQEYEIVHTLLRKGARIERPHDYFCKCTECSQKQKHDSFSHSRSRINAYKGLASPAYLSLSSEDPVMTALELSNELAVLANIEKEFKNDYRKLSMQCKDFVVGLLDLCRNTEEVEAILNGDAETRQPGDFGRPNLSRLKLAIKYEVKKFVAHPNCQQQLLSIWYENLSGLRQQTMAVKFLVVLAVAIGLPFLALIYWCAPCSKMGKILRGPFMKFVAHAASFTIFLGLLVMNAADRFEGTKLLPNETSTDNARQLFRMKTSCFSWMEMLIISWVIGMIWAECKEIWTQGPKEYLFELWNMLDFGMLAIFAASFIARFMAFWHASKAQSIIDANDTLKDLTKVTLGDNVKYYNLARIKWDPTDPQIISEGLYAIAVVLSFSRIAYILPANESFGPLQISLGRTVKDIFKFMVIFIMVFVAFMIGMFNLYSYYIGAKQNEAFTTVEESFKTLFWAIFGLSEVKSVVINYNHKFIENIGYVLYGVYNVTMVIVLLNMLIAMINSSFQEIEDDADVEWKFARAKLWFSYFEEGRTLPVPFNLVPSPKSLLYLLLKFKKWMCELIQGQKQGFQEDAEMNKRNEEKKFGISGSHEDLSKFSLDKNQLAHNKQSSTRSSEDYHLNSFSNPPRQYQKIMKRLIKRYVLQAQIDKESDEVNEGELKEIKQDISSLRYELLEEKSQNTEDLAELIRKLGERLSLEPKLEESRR

Experiment [10] shares this target. Put plainly: activation of mouse TRPC6 channel, confirmation, selectivity assay for TRPC4 activator project, cell-based, HEK293, membrane potential dye, duplicate (AID 434950;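 active = membrane potential signal rise above negative control mean plus 3 SD in both duplicates, also active in the earlier TRPC4 screen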). To be noted: HEK293 TRPC6, membrane potential fluorescence, at 10 µM; hits give high values.
Experiment [11] shares this target. Put plainly: TRPC6 potentiation by TRPC4 potentiator hits, confirmation, selectivity assay for TRPC4 potentiator project, HEK293 cells, membrane potential dye, duplicate (AID 434952;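 active = compound raising the membrane signal above positive-control mean plus 3 SD in both repeats, and a primary screen hit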). The note with it: HEK293 TRPC6, membrane potential dye fluorescence, at 10 µM, maximal acetylcholine added after compound; hits give high values.
Experiment [12] deals with Short transient receptor potential channel 4 (Mus musculus) (UniProt Q9QUQ5). Put plainly: calcium flux activators in TRPC4/5HT1a cells, counter-screen for TRPC4 activator project, cell-based, second counter screen, HEK293 TRPC4/5HT1a, Fluo-4 (AID 434977;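 active = calcium signal rise above buffer-control mean plus 5 SD in both duplicates, and also a hit in the primary screen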). The note with it: Fluo-4 calcium flux, at 10 µM; hits give high values.
Experiment [13] in a line: calcium flux inhibitors in TRPC4/5HT1a cells, confirmation, counter-screen for TRPC4 inhibitor project, cell-based, second counter screen, HEK293 TRPC4/5HT1a, Fluo-4 (AID 434978;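 active = primary screen active whose calcium signal fell more than 3 SD beyond the full-serotonin control mean in both duplicate plates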;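 as to outcome: serotonin given first at submaximal then at maximal dose after compound preincubation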). The note with it: Fluo-4 calcium flux, at 10 µM, serotonin added to trigger calcium flux; hits give high values.
The test system of experiment [14] is TRPC4 (mouse), co-expressed with 5HT1a in HEK293. Put plainly: calcium flux potentiators in TRPC4/5HT1a cells, confirmation, counter-screen for TRPC4 potentiator project, cell-based, second counter screen, HEK293 TRPC4/5HT1a, Fluo-4 (AID 434979;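 active = signal rise over 3 SD above mean of control wells given weak agonist, in both repeats and first screen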). The note with it: Fluo-4 calcium flux, at 10 µM, serotonin added at its EC20 dose; hits give high values.
Experiment [15] in a line: calcium flux activation in mu-opioid HEK293 cells, confirmation, counter-screen for TRPC4 activator project, cell-based, HEK293 mu-opioid receptor line (AID 449723;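 active = hit in primary screen, with calcium signal over 5 SD above buffer well mean in both duplicates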;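 also: counter screen cells carry the mu-opioid receptor alone and lack TRPC4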). The note with it: Fluo-4 calcium fluorescence, at 10 µM; hits give high values.
The nature of experiment [16]: calcium flux enhancement in mu-opioid HEK293 cells, confirmation, counter-screen for TRPC4 allosteric potentiator project, cell-based, HEK293 mu-opioid receptor line (AID 449724;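 active = calcium signal rise more than 3 SD above the low-dose agonist control mean, in both duplicate plates and the primary screen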). To be noted: Fluo-4 calcium flux, at 10 µM, compound added before EC20 DAMGO stimulus; hits give high values.
Experiment [17] has as its target Short transient receptor potential channel 4 (Mus musculus) (UniProt Q9QUQ5). Put plainly: TRPC4 positive allosteric modulators, dose response, cell-based, HEK293 TRPC4/mu-opioid, Fluo-4 calcium, EC20 DAMGO (AID 434941;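 active = earlier screen potentiator hit that boosts the TRPC4 ion channel at some dose, with a dose response; inactive = no potentiation, no dose response, or not a prior hit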;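 also: calcium entry triggered by an EC20 dose of DAMGO at the co-expressed mu-opioid receptor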).
A short description of experiment [18]: thallium flux activation in parental CHO cells, counter-screen for KCNQ1 potentiator project (AID 493006;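 active = duplicate-averaged activation above buffer control mean plus 5 SD of those controls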). To be noted: parental CHO-K1 cells, FluxOR thallium flux, at 10 µM; hits give high values.
The target in experiment [19] is Potassium voltage-gated channel subfamily KQT member 1 (Homo sapiens) (UniProt P51787). Put plainly: KCNQ1 potassium channel potentiators, confirmation, FluxOR thallium flux, CHO cells, duplicates (AID 493007;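 active = potentiation averaged over duplicate wells exceeding buffer-only control mean by more than 3 SD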;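 also: cells depolarized by a potassium plus thallium sulfate stimulus after compound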). To be noted: KCNQ1 cell line, FluxOR thallium flux fluorescence, at 10 µM; hits give high values, % of reference activator effect, buffer zero.
Potassium voltage-gated channel subfamily KQT member 1 (Homo sapiens), sequence (P51787 whole entry, looked up): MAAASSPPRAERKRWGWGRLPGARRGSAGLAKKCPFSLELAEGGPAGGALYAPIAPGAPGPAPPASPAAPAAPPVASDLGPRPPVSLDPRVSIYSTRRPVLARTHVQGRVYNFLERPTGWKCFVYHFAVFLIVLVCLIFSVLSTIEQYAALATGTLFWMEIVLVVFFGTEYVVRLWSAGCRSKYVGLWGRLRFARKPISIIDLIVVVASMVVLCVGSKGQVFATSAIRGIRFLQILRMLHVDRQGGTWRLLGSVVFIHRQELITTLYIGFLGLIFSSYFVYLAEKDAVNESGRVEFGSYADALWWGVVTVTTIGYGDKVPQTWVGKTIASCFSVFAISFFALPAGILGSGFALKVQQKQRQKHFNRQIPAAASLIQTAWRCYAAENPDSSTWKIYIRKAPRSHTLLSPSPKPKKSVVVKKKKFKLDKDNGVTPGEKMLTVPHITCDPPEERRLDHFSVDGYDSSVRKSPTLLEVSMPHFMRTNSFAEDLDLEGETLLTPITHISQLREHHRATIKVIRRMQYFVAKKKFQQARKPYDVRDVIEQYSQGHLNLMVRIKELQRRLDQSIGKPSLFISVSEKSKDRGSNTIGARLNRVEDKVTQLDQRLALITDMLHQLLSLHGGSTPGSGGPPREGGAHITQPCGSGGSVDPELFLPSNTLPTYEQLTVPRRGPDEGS
Experiment [20] concerns the target Potassium voltage-gated channel subfamily KQT member 2 (Rattus norvegicus) (UniProt O88943). Put plainly: rat KCNQ2 channel potentiation, selectivity assay for KCNQ1 potentiator project, KCNQ2-CHO-K1 cells (AID 493009;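 active = mean duplicate potentiation above the buffer control mean plus 5 SD of buffer wells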;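 also: assay conditions were tuned for KCNQ1 rather than KCNQ2 modulators; signal is max minus min fluorescence divided by baseline after thallium stimulus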). To be noted: FluxOR thallium flux fluorescence, at 10 µM; hits give high values, scaled: buffer 0, activator control 100.

For some of these results: Potency and affinity values are given separately. Calls of active or inactive are those of the source.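 The calls were made as follows, unless noted: active = primary screen active and over 50% activation in each of two duplicate runs; inactive = the rest.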

Consider seven compounds from PubChem BioAssay.

Potassium voltage-gated channel subfamily KQT member 2 (Rattus norvegicus), sequence (O88943 whole entry, looked up): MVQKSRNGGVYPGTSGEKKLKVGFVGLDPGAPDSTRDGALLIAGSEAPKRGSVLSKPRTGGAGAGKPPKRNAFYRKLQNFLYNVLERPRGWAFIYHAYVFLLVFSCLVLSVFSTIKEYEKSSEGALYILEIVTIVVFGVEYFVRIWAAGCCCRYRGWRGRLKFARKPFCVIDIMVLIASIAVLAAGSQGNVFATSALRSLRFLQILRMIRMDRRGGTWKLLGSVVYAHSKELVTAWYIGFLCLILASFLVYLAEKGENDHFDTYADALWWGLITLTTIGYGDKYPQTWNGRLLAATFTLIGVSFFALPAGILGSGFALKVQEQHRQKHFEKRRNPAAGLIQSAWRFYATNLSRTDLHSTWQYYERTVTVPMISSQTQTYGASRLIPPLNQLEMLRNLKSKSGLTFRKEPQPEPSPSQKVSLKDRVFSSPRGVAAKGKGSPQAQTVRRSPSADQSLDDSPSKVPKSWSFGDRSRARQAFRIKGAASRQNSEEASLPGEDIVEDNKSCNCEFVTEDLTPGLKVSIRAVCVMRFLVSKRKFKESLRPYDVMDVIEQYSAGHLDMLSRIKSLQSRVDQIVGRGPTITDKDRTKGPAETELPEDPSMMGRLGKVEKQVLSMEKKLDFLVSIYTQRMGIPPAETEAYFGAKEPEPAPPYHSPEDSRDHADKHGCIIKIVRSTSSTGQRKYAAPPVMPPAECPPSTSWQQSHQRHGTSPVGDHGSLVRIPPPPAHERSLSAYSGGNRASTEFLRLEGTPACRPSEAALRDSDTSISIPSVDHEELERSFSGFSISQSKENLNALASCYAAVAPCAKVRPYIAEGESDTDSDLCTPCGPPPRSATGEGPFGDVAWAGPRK

Take `COC(=O)[C@@]12CCCCN1[C@H](c1ccc(-c3cccc(Cl)c3)c(OC)c1)[C@H]1C(=O)N(C)C(=O)[C@H]12`: the outcome in [1], in experiment [2], in experiment [3], in [5], in experiment [6] and in experiment [7] was inactive. Moreover, the outcome in [8], in experiment [9], in experiment [10], in experiment [11], in experiment [12] and in [13] was inactive. In addition, the result in [15] and in [16] was inactive. For the same compound, the potentiation is 27% (active) in experiment [4] and 52.4% (active) in [14].
As for `Cc1ccc(CSc2nc(-c3ccccc3)c(C#N)c(=O)[nH]2)cc1`, the outcome in experiment [1], in [2], in experiment [3], in [4], in experiment [5] and in experiment [7] was inactive. In addition, the result in experiment [17], in experiment [9], in experiment [10], in experiment [11], in experiment [12] and in [14] was inactive. Also, the result in experiment [15] and in experiment [16] was inactive. Moreover, the inhibition was 49% (active) in experiment [6] and 12% (active) in [13].
`CCCc1nc2oc3c(NCCN(C)C)ncnc3c2c2c1CCCC2`: the outcome in experiment [1], in experiment [2], in experiment [3], in experiment [4], in experiment [7] and in experiment [17] was inactive. The outcome in experiment [9], in [10], in [11], in experiment [12], in experiment [14] and in [15] was inactive. In addition, the result in [16], in experiment [18], in experiment [19] and in experiment [20] was inactive. The inhibition in [5] was 86% (active); in experiment [6], 37% (active); in experiment [13], 13.5% (active).
On to `O=C1C(Cl)=C(Nc2cccc(O)c2)C(=O)N1Cc1ccccc1`, for which the outcome in experiment [1], in [2], in experiment [3], in [5], in experiment [6] and in [7] was inactive. Also, the result in experiment [8], in [9], in [10], in experiment [11], in experiment [12] and in experiment [13] was inactive. The result in [15] and in experiment [16] was inactive. In addition, the potentiation in [4] is 38% (active); in experiment [14], 20.8% (active).
Turning to `Cc1cc(OCC(=O)NC2CCCCC2)ccc1Cl`, the result in [1], in experiment [2], in [3], in [4], in experiment [5] and in experiment [6] was inactive. Also, the result in experiment [7], in [8], in experiment [9], in experiment [10], in experiment [11] and in experiment [12] was inactive. Moreover, the outcome in experiment [13], in [15] and in experiment [16] was inactive. Besides, the potentiation in experiment [14] was 97.2% (active).
Take `CCn1c(O)c(N=NC(=O)c2cccc(S(=O)(=O)N3CCCCC3)c2)c2ccccc21`: the outcome in experiment [1], in experiment [2], in experiment [3], in experiment [4], in experiment [5] and in [6] was inactive. In addition, the outcome in experiment [7], in experiment [8], in [9], in experiment [10], in experiment [11] and in experiment [12] was inactive. For the same compound, the result in [13], in experiment [15] and in experiment [16] was inactive. For the same compound, the potentiation in [14] is 6.79% (active).
As for `Cc1ccc(S(=O)(=O)N2CCC(N3CCN(C)CC3)CC2)cc1Cl`, the result in experiment [1], in experiment [2], in experiment [5], in experiment [6], in [7] and in experiment [8] was inactive. Also, the outcome in experiment [9], in experiment [10], in experiment [11], in experiment [12], in experiment [13] and in [15] was inactive. The outcome in [16] was inactive. Also, the potentiation in experiment [3] is 12% (active); in experiment [4], 20% (active); in [14], 34.5% (active).
